ALDH1A1 block: qHTS Assay for Inhibitors of Aldehyde Dehydrogenase 1 (ALDH1A1); Purified ALDH1A1, NADH fluorescence, propionaldehyde substrate; actives 7.3% (n = 220,000); AID 1030, 2008; Potency, µM (doses to about 75.3 µM), without a hit: at the top dose activity, negative = inhibition, usual class: inhibitors;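 note: potency is the fitted concentration of half-maximal effect; plate controls were no enzyme wells and a reference inhibitor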
Target sequence (P00352 whole entry, looked up): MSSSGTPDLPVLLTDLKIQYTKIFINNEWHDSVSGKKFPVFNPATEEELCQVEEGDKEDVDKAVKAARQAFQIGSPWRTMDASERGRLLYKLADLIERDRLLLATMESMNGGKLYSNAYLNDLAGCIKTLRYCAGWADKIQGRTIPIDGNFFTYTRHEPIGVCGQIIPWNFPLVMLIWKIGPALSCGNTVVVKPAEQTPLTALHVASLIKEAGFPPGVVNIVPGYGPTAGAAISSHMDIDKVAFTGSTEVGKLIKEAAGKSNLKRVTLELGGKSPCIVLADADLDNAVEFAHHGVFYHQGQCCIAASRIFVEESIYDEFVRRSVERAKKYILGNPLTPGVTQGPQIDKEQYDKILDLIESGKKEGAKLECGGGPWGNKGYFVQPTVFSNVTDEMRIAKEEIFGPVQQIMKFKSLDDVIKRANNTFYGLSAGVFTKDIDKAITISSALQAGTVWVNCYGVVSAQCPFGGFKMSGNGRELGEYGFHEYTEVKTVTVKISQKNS
Lamin A splicing: qHTS Assay for Modulators of Lamin A Splicing; HeLa LMNA splicing GFP/RFP minigene ratio, 48 h; Potency, µM (highest dose often 46.1 µM), for inactives: at the top dose ratio change, negative = inhibition, actives largely listed as inhibitors; actives 0.01% (n = 200,000); active = well fitted inhibition curve with a large enough effect in the signal ratio, with a control signal flat, not every such curve was filed as active; inconclusive = small, poorly fitted or top-dose-only effect, or effect the other way, or a change in a side signal; the % refers to the signal ratio; note: potency is the fitted concentration of half-maximal effect
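S3 HeLa stable clones carrying a lamin A-EGFP splicing minigene plus DsRed2 were seeded at 600 cells/well in Opti-MEM with 2% FBS, pin-dosed and incubated 48 h at 37°C. Acumen cytometry (488 nm) gave the GFP/RFP total-intensity ratio.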
HPGD inh: qHTS Assay for Inhibitors of HPGD (15-Hydroxyprostaglandin Dehydrogenase). 15-hydroxyprostaglandin dehydrogenase [NAD(+)] (Homo sapiens), P15428. purified HPGD, NADH fluorescence kinetic, PGE2 substrate. Potency, µM, inactives show at the highest dose activity change, negative = inhibition, actives largely listed as inhibitors. actives 4.3% (n = 150,000). AID 894, 2007; note: potency is the fitted concentration of half-maximal effect
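NADH formation kinetics: reaction with 30 uM PGE2 and 1 mM NAD+ (final), 20 nM enzyme, Tris-HCl pH 8 with Tween 20, after 15 min compound preincubation at room temperature. Fluorescence change, last versus first of five reads.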
Luc counter: Counterscreen for Luciferase (Kinase-Glo TM) Inhibition; AID 1379, 2008; Potency, µM (top dose mostly 38.3 µM), without a hit: at the highest dose activity change, negative = inhibition, actives largely listed as inhibitors; actives 0.28% (n = 200,000); Kinase-Glo luciferase, ATP luminescence, 8 min; active = well fitted inhibition curve with a large enough effect; inconclusive = small, poorly fitted or top-dose-only effect; note: potency is the fitted concentration of half-maximal effect; nearly all actives have a fitted effect of over 60% in size
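Compounds were added to a substrate mix at pH 7.2 (50 mM imidazole, 10 uM ATP, within the enzyme's linear range), followed by Kinase-Glo detection reagent; luminescence was measured after 8 minutes at ambient temperature.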
PNC inhibitor: High Content Assay for Compounds that inhibit the Assembly of the Perinucleolar Compartment. PC3M PTB-GFP, PNC prevalence imaging, 16 h; hits give low values. activity change (PNC), negative = inhibition, % at 10 µM. AID 2417, 2010. actives 3.1% (n = 140,000);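 active = readout at or below -70, meaning at least 70% loss of cells showing the perinucleolar compartment, a nuclear body marking cancer cells; inconclusive = readout between -30 and a set limit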;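 note: plate controls were DMSO wells for no effect and camptothecin positive control wells for full effect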
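Compounds are pinned in duplicate onto adhered PC3M cells stably expressing GFP-tagged PTB and incubated 16 h at 37 C. Cells are then fixed, nuclei stained with Hoechst, and PNC-positive cells counted.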
The depositor's hits bear a star; [ ] = dose if it differs, or a comment. Hits are enriched below; roughly 10% of the tested compounds scored in any of these assays. Unless noted, calls come from the whole dose curve; as a rule, active = well fitted inhibition curve with a large enough effect (not every such curve was filed as active); inconclusive = small, poorly fitted or top-dose-only effect, or another doubt; inactive = no such curve, though single readings can be large or run the other way. Unless noted, % is set by controls: 0 for no effect and ±100 for the full control effect.

`Cc1ccc(NC(=O)c2cc(N3C(=O)C=CC3=O)ccc2N2CCOCC2)cc1Cl` gave ALDH1A1 block 0.25µM*, Lamin A splicing inconclusive, HPGD inh 1.3µM*, Luc counter -2% and PNC inhibitor 71.
For CCC(=O)Nc1cccc(NC(=S)NC(=O)c2ccccc2Cl)c1 the results were ALDH1A1 block 2%, Lamin A splicing -16%, HPGD inh -5%, Luc counter -1% and PNC inhibitor inconclusive.
`Nc1ccc(N2CCOCC2)c(S(=O)(=O)Nc2cc(Cl)ccc2Cl)c1` gave ALDH1A1 block -4% and Luc counter 2%.
Screening COC(=O)NC(NC(=S)Nc1ccc([N+](=O)[O-])cc1)C(Cl)(Cl)Cl (stereo not drawn) returned ALDH1A1 block 20µM*, Lamin A splicing inconclusive, HPGD inh 32µM*, Luc counter 3% and PNC inhibitor -4.
`O=C(O)CNC(=O)/C=C/c1ccc(Cl)cc1Cl` gave ALDH1A1 block -5% and Luc counter -2%.
`CCN(CC)S(=O)(=O)c1ccc2c(c1)N(CC(=O)N1CCN(c3cccc(C)c3)C(C)C1)C(=O)CO2` (stereo not drawn) gave Lamin A splicing 5%[46 µM].
Screening COc1ccc(C(=O)O/N=C(\C)c2nccs2)cc1 returned ALDH1A1 block inconclusive and Luc counter 13µM*.
COc1ccc(O)c(C(=O)c2cnn(-c3ccccn3)c2)c1 was read as ALDH1A1 block -3%, Lamin A splicing -27%[46 µM] and Luc counter -2%.
Cc1cccc(/C=C(\C(=O)C(=O)O)c2ccc3ccccc3n2)c1 was read as ALDH1A1 block 7.9µM*, Lamin A splicing inconclusive and Luc counter 0%.
`N#Cc1c(N)[nH]c(=S)c(C#N)c1-c1ccccc1` gave ALDH1A1 block 28µM*, Lamin A splicing -5%, HPGD inh -24%, Luc counter 12% and PNC inhibitor 16.
`CC(C)CCn1c(SCc2c(F)cccc2Cl)nc2ccsc2c1=O` gave Lamin A splicing -6%[46 µM].
For Cc1ccccc1S(=O)(=O)Cc1ccc(C(=O)NCc2cccnc2)o1 the results were ALDH1A1 block 14µM*, Lamin A splicing -14%, HPGD inh -8%, Luc counter 1% and PNC inhibitor 1.
COC(=O)CCC/C=C1/SCC(NC(=O)c2ccccc2)C1O (stereo not drawn) was read as ALDH1A1 block inconclusive, Lamin A splicing inconclusive, HPGD inh -12%, Luc counter 1% and PNC inhibitor inconclusive.
COC1CCCCC1NS(=O)(=O)c1ccccc1 (stereo not drawn) was read as ALDH1A1 block inconclusive, Lamin A splicing -7%, HPGD inh -2%, Luc counter 1% and PNC inhibitor 62.
Screening Cc1ccc(C(=O)N2CCCC(c3ccc(Cl)cc3)=N2)cc1 returned ALDH1A1 block 13µM*, Lamin A splicing -8%[9.22 µM] and Luc counter -1%.
CCCCCCCN(C(=O)CCl)c1cccc(C)c1 was read as ALDH1A1 block 0.22µM*, Lamin A splicing -14%, HPGD inh -26%, Luc counter 2% and PNC inhibitor 16.
O=C(NCc1ccccc1)c1ccc(CN2CCOCC2)cc1 was read as ALDH1A1 block inconclusive, Lamin A splicing -7%, HPGD inh -16%, Luc counter -2% and PNC inhibitor 5.
Screening COC(=O)N[C@@H](CCc1ccccc1)/C(C(=O)OC)=C(\C)NCc1ccccc1 returned ALDH1A1 block 9%, HPGD inh -3% and Luc counter -1%.
For NC(=O)NC(=O)CSc1nc(C2CCCCC2)n(-c2ccccc2)n1 the results were ALDH1A1 block 7%, Lamin A splicing inconclusive, HPGD inh -8%, Luc counter 0% and PNC inhibitor 45.
Screening O=[N+]([O-])c1ccc(-c2csc(Nc3ccccc3)[n+]2Cc2ccccc2)cc1 returned ALDH1A1 block 32µM*, Lamin A splicing inconclusive, HPGD inh -21%, Luc counter -7% and PNC inhibitor 11.
`C=CCNS(=O)(=O)c1nc(C)c(Cl)c(C)c1C#N` gave ALDH1A1 block -4%, Lamin A splicing -14%, HPGD inh -13%, Luc counter 1% and PNC inhibitor -85*.
`CCOc1ccc2nc(NC(=O)CSc3ccc(Cl)cc3)sc2c1` gave ALDH1A1 block -74%, Lamin A splicing 8%, HPGD inh -25%, Luc counter 1% and PNC inhibitor 44.
CCN(c1cccc(C)c1)S(=O)(=O)c1nnc(NC(=O)C2CCCCC2)s1 was read as Lamin A splicing -17%[46 µM].
`COc1ccc2c(c1OC)C(=O)OC2Nn1cncn1` (stereo not drawn) gave ALDH1A1 block inconclusive, Lamin A splicing 13%, HPGD inh -26%, Luc counter -2% and PNC inhibitor -94*.
Cc1csc(/C(C#N)=N/O)n1 was read as ALDH1A1 block -16%, Lamin A splicing -2%, HPGD inh -29%, Luc counter -4% and PNC inhibitor -25.
`CCC1(CC)NC(=O)N(CC(=O)OCn2nnc3ccccc3c2=O)C1=O` gave ALDH1A1 block 13µM*, Lamin A splicing 4%, HPGD inh -22%, Luc counter 4% and PNC inhibitor 54.
For C[C@@]12CCC(=O)C=C1CC[C@@H]1[C@@H]2[C@H](O)C[C@]2(C)[C@@H]1CC[C@]2(O)C(=O)CO the results were ALDH1A1 block -2%[20.9 µM], Lamin A splicing 13%, HPGD inh -1% and Luc counter 0%[17.1 µM].
O=C(O)CSc1ncccc1[N+](=O)[O-] was read as ALDH1A1 block -3%[13.5 µM], HPGD inh -3% and Luc counter 0%[7.66 µM].
`NCCC[C@@H](CC(=O)N[C@@H]1CCCC[C@H]1C(=O)N[C@H](CC(=O)N[C@@H](CCC(=O)O)CC(=O)O)Cc1c[nH]c2ccccc12)NC(=O)C[C@H](Cc1ccccc1)NC(=O)[C@@H]1CCCC[C@H]1N` gave ALDH1A1 block 5%, HPGD inh -10% and Luc counter 2%.
`Cc1c(C(=O)N2CCC(C)CC2)c(S(=O)(=O)Nc2ccc(OC(F)(F)F)cc2)c(C)n1C` gave Lamin A splicing 6%[46 µM].
For Cc1cc(C(=O)c2ccccc2)c(NC(=O)CCl)s1 the results were ALDH1A1 block 2.5µM*, Lamin A splicing inconclusive, HPGD inh inconclusive, Luc counter 1% and PNC inhibitor inconclusive.
